The text below walks through data of PubChem BioAssay AID1851 (National Center for Advancing Translational Sciences (NCATS), 2009).

Screen size: about 16,000 compounds; about 4,000 (25%) were called active. Roughly 26% stayed inconclusive and do not appear here. These entries were drawn from the full list. Unmarked numbers belong to inactive results. Calls follow the shape of the dose curve; as a rule, active = well fitted curve in the direction sought with a large enough effect; inconclusive = small, poorly fitted or top-dose-only effect, or effect the other way; inactive = no such curve, though single readings can be large or run the other way.

For orientation: AC50 means the midpoint of the concentration-response curve, whichever way the signal moves.
% is scaled to controls: 0 for no effect and ±100 for the full control effect.

This experiment deals with Cytochrome P450 2C9 (Homo sapiens) (UniProt P11712). Briefly: Cytochrome panel assay with activity outcomes. As to conditions: recombinant CYP, pro-luciferin dealkylation, luminescence, p450-cyp2c9; series mostly up to 57.1 µM; activity, negative = inhibition: at the top concentration.
Sequence of Cytochrome P450 2C9 (Homo sapiens) (P11712 whole entry, looked up): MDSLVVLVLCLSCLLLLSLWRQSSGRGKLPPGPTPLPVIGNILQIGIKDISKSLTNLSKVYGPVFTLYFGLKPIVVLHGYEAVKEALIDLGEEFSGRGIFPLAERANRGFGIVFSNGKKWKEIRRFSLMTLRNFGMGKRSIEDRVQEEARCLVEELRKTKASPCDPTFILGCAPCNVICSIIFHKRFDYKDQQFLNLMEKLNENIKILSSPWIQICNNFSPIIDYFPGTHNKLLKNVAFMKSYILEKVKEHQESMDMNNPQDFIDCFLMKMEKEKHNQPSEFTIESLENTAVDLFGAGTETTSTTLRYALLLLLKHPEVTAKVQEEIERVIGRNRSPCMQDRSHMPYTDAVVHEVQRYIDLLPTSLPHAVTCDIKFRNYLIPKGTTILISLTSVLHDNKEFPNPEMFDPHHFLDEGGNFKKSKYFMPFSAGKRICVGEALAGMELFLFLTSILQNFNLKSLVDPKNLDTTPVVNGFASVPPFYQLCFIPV
On to `CC[C@H]1CN2CC[C@@H]1C[C@H]2[C@@H](O)c1ccnc2ccc(OC)cc12`, for which the activity, negative = inhibition is 6.12% [at 25.6 µM]. On to `COc1cc(CNC(=O)CCCC/C=C\C(C)C)ccc1O`, for which the AC50 was 1.26 µM (active). With `COc1cc(C=C(C#N)C#N)cc(O)c1O`, the concentration at half-maximal activity (AC50) was 2.51 µM (active).

Take `CN=C(NC#N)NCCSCc1nc[nH]c1C`: the “activity, negative = inhibition” value is -1.35%. As for `CC(C)(C)c1o[nH]c(=O)c1C[C@H](N)C(=O)O`, the “activity, negative = inhibition” value was 11.8%. The same measure, in the same setting: the same measure for `O=C1NCN(c2ccccc2)C12CCN(CCCOc1ccc(F)cc1)CC2`: -0.771%. On the same count and under the same terms, the same measure for `COC(=O)N1CCC2(CCN(CC(C)C)CC2)CC1`: 2.36%; for `c1ccc2c(c1)-c1ccccc1C2N1CC2CCC(CC2)C1`: -14.3% [at 11.4 µM]. In the case of `CCC1=C(C[C@H]2NCCc3ccccc32)C[C@@H]2c3cc(OC)c(OC)cc3CCN2C1`, the “activity, negative = inhibition” value is -10.7% [at 11.4 µM]. As to `CC1=NN(c2ccccc2)C(=O)[C@@H]1N=Nc1ccc([As](=O)(O)O)c(O)c1`, the half-maximal activity concentration (AC50) is 3.16 µM (active).

Turning to `Cc1cc[c]([Sb]2[O][C@H]([C@H](O)[C@H](O)C(=O)O)[C@@H](CO)[O]2)cc1`, the activity, negative = inhibition was 14% [at 11.4 µM]. Same read-out and setting: for `CC[C@@H]1CN2CCc3cc(OC)c(OC)cc3[C@H]2C[C@@H]1C[C@H]1NCCc2cc(OC)c(OC)cc21` the value was “inactive”.

Regarding `CCCc1cc2c(n1Cc1cccc(Cl)c1)C(C)C1CN(C(=O)c3ccccc3)C(C)(C(=O)OC)C21` (stereo not drawn), the concentration at half-maximal activity (AC50) is 5.01 µM (active). For `CC[C@H](C(=O)[C@H](C)[C@H](O)[C@H](C)CCc1ccc(C)c(O)c1C(=O)O)[C@H]1O[C@](CC)([C@@H]2CC[C@@](O)(CC)[C@H](C)O2)C[C@H]1C`, the activity, negative = inhibition result is “inactive”.

As to `O=S(=O)(O)/C(=C\c1ccccc1)c1ccccc1` (tested in a mixture with another compound), the activity, negative = inhibition is -14.8% [at 11.4 µM]. The same measure, in the same setting: for `O=C(Oc1ccc(S(=O)(=O)F)cc1F)c1ccccc1Cl` the value was -12.2% [at 11.4 µM].

Take `N#C/C(=C\c1ccc(O)c(O)c1)C(N)=S`: the “activity, negative = inhibition” value is -22.3%. Take `CC(C)CCC[C@@H](C)[C@@H]1CC[C@@H]2[C@H]3CC[C@H]4C[C@@H](N)CC[C@@]4(C)[C@@H]3CC[C@]21C`: the “activity, negative = inhibition” value was 4.77% [at 11.4 µM]. Consider `CN1C(=O)C(C2c3ccccc3C(=O)N2Cc2ccc([N+](=O)[O-])cc2)C(=O)N(C)C1=O` (stereo not drawn), for which the AC50 is 25.1 µM (active). Take `O=C(Cc1ccc(Cl)c(Cl)c1)N1CCCC[C@H]1CN1CCCC1`: the “activity, negative = inhibition” value was -9.68%. On the same count and under the same terms, for `C[C@]12CCC3c4ccc(OCC(=O)O)cc4CCC3C1CCC2=O` (stereo partly drawn) the value was -4.6% [at 11.4 µM]. As to `COC(=O)[C@@]1(Cc2ccc(F)cc2)[C@H]2c3cc(C(=O)N(C)C)[nH]c3C[C@H]2CN1C(=O)c1ccccc1`, the half-maximal activity concentration (AC50) is 10 µM (active).

On to `C[C@@H]1OC=C2[C@@H](O)[C@H]3O[C@H]3C(=O)[C@@]23[C@H]1[C@H]1C2=C([C@@H](O)[C@H]4O[C@@H]4C2=O)[C@@H]3O[C@@H]1C`, for which the “activity, negative = inhibition” value is 19.8% [at 11.4 µM]. The same measure, in the same setting: the same measure for `N[C@@H](Cc1cc(Br)c(O)c(Br)c1)C(=O)O`: -7.73% [at 11.4 µM].

Consider `O=C1C=CC(=O)c2c1ccc1c2ccc2ccccc21`, for which the AC50 is 1.26 µM (active). Turning to `COc1ccc2[nH]cc(C3=CCNCC3)c2c1`, the “activity, negative = inhibition” value is 1.78%. Still for that read-out and setting: the same measure for `COC1=C(C)C(=O)c2c(c(COC(N)=O)c3n2C[C@@H]2[C@@H]3N2C)C1=O` (stereo partly drawn): -23.6% [at 11.4 µM]; for `O=C1/C(=C\c2ccccc2)C[C@@]2(O)[C@H]3Cc4ccc(O)c5c4[C@@]2(CCN3CC2CC2)[C@@H]1O5`: -16.5%. Same read-out and setting: for `C[C@@]12CC[C@H]3[C@@H](CCC4=C(O)C(=O)CC[C@]43C)[C@H]1CCC2=O` the value was 8.16%; for `CN1Cc2c(ccc3c2OCO3)[C@@H]2[C@@H](O)Cc3cc4c(cc3[C@@H]21)OCO4`, “inactive”. As for `c1cc2cc(c1)C[n+]1ccc(c3ccccc31)NCc1ccc(cc1)CNc1cc[n+](c3ccccc13)C2`, the concentration at half-maximal activity (AC50) was 2.51 µM (active).

For the compound `Cc1ccc(NC(=[OH+])c2cc3ccccc3cc2O)c(C)c1.Cc1ccc(NC(=[OH+])c2cc3ccccc3cc2O)c(C)c1.[Ni]`, the half-maximal activity concentration (AC50) is 3.16 µM (active).

On to `O=C1c2cc([N+](=O)[O-])ccc2-c2ccc3c4ccc5c6c(ccc(c7ccc1c2c73)c64)C(=O)c1cc([N+](=O)[O-])ccc1-5`, for which the activity, negative = inhibition was -26.9% [at 11.4 µM]. Same read-out and setting: the same measure for `CNC(=S)NC1CC2CCCC(C1)N2CC(C)C` (stereo not drawn): -4.41%; for `N[C@H](Cc1c[nH]c2ccccc12)P(=O)(O)O`: 5.69% [at 11.4 µM]. The same measure, in the same setting: for `COC(=O)C1(C)C=C2C(=C(C)C(=O)C2C)CN1` (stereo not drawn) the value was -24.9%.

On to `C[C@H](CCC(=O)O)[C@H]1CC[C@]2(C)[C@@H]3C(=O)C[C@H]4C(C)(C)[C@@H](O)CC[C@]4(C)[C@H]3C(=O)C[C@@]12C`, for which the activity, negative = inhibition is -0.996% [at 11.4 µM]. The same measure, in the same setting: the same measure for `O=C(O)[C@H]1[C@H](C(=O)O)[C@H]2CC[C@@H]1O2`: 5.98%. Still for that read-out and setting: for `O=P(O)(O)c1ccccc1` (tested in a mixture with another compound) the value was 0.15% [at 11.4 µM]. On to `C=CCN1C(=O)NC(=O)/C(=C/c2cccn2C)C1=O`, for which the “activity, negative = inhibition” value was -22.7%.

As for `CCCCC/C=C\C/C=C\C/C=C\C/C=C\CCCC(=O)Nc1ccc(O)cc1`, the AC50 is 5.01 µM (active). Take `C[N+]1(C)CCO[C@](O)(c2ccc(-c3ccc([C@]4(O)C[N+](C)(C)CCO4)cc3)cc2)C1`: the activity, negative = inhibition is 10.5% [at 25.6 µM].

Take `CC(C)Oc1cccnc1N(C)C1CCN(Cc2ccccc2)CC1`: the “activity, negative = inhibition” value is -16.1%.
